# USP2a block: USP2a (human) protease inhibition; USP2 core, Ub-CHOP2 coupled fluorogenic reporter, 485/531; Potency, µM (titrated, usually from 38.3 µM), actives largely listed as inhibitors; 0.01% of 330,000 active
#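 Deubiquitinase activity read as fluorescence (485/531 nm) after Ub-CHOP2 cleavage activates the enterokinase reporter on its substrate; USP2 core 10nM, Ub-CHOP2 and substrate 25nM each, 30min compound preincubation then 60min RT; data normalized to NEM, curves fitted.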
# GALK inhibitor: blocks human galactokinase activity | P51570 | Purified GALK, Kinase-Glo residual ATP luminescence | Potency, µM (series often up to 57.5 µM), usual class: inhibitors | 0.007% of 270,000 active | AID 1868
# Target sequence (P51570 whole entry, looked up): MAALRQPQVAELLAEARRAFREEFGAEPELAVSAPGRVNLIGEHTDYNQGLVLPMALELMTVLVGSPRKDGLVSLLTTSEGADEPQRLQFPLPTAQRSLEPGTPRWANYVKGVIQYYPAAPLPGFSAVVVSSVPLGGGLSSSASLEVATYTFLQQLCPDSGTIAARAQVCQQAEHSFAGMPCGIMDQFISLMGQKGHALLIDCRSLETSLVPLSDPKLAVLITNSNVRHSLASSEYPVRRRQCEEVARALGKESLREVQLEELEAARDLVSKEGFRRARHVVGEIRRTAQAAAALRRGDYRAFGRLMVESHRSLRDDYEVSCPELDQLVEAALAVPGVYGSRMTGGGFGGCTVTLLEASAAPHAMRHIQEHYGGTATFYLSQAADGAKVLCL
#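 Human GALK (5 nM) with 35 uM ATP and 100 uM galactose in 20 mM HEPES pH 8.0, 5 mM MgCl2, 60 mM NaCl, 1 mM DTT, 0.01% BSA. After 1 h at room temperature, leftover ATP was read by Kinase-Glo Plus luminescence.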
# ClpP mod: qHTS Assay for Activators of ClpP | ATP-dependent Clp protease proteolytic subunit (Bacillus subtilis (strain 168)), P80244 | purified B. subtilis ClpP, FRET peptide cleavage, 20 min | Potency, µM (top dose mostly 57.5 µM) | 1.9% of 340,000 active; active = well fitted falling curve with a large enough effect; inconclusive = small, poorly fitted or top-dose-only effect; inactive = no such curve, though single readings can be large or run the other way; note: the source files actives as falling curves though it sought activators and does not explain the sign; nearly all actives have a fitted effect of over 65% in size
# Target sequence (P80244 whole entry, looked up): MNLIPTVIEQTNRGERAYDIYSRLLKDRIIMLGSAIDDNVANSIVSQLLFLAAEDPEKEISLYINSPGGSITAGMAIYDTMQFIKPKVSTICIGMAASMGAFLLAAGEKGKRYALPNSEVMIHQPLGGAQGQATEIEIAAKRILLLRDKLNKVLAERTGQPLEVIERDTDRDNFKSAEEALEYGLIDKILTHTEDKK
#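 Buffer: 100 mM Tris/HCl pH8, 100 mM KCl, 0.05% low protease BSA, 2.5% glycerol, 0.01% Tween-20. ClpP 10 microg/mL final; 20 min RT; delta FRET normalized to ADEP and DMSO controls.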
# Eya2 inh: Eya2 (human) phosphatase inhibition; O00167; recombinant Eya2, OMFP fluorescence dephosphorylation (OMFP is methylfluorescein phosphate); Potency, µM (highest dose often 76.9 µM), actives largely listed as inhibitors; 0.006% of 330,000 active; AID 488837
#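 Eya2 (0.2 uM) preincubated 10 min at ambient with compound, then OMFP substrate added at 50 uM; 10 min reaction in 50 mM HEPES pH 7.5, 50 mM NaCl, 5 uM MgCl2, 0.05% BSA, 1 mM DTT. Fluorescence read at Ex 485/Em 525 nm.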
# ClpP inh valid: inhibits B. subtilis ClpP protease, hit validation. shares compounds with ClpP mod. purified B. subtilis ClpP, FRET-FV substrate cleavage, 20 min. 40% of 470 active. Potency, µM (doses to about 57.5 µM), usual class: inhibitors; note: nearly all actives have a fitted effect of over 70% in size
# A number is an active result; - = inactive; ? = inconclusive; . = not tested or not shown; [ ] = dose if it differs, or a comment. Shown is part of a subset that was picked to be rich in hits. Unless noted, calls come from the whole dose curve; as a rule, active = well fitted curve in the direction sought with a large enough effect; inconclusive = small, poorly fitted or top-dose-only effect, or another doubt; inactive = no such curve, though single readings can be large; an effect the other way counts as inactive or inconclusive.
SMILES,USP2a block,GALK inhibitor,ClpP mod,Eya2 inh,ClpP inh valid
Cc1cccc(OC(C)C(=O)Nc2nc(-c3cccnc3)cs2)c1 (stereo not given),.,.,-,.,.
Cc1ccn2c(Nc3ccc4c(c3)OCO4)c(-c3ccc(Cl)cc3)nc2c1,.,.,4µM,.,-
Cc1cc(=O)oc2cc(OCc3cc4c(cc3Cl)OCO4)ccc12,-,-,-,-,?
COc1cccc(CC(=O)OCC(=O)NC2(C#N)CCCCC2)c1,-,.,?,-,.
CCC(C(=O)Nc1ccc2c(c1)OCCO2)n1nnc2ccccc2c1=O (stereo not given),-,-,-,-,.
Cc1ccc(CN2CC(C(=O)Nc3ccc4c(C)cc(=O)oc4c3)CC2=O)cc1 (stereo not given),-,-,-,-[15.4 µM],.
Cc1ccc(-c2nc3n(n2)Cc2ccccc2-3)cc1,-,-,-,-,.
O=C(CCn1nnc2ccccc21)N1CCN(c2ccccc2)CC1,-,-,-,-,-
CCOC(=O)c1cc2occc2n1CC(=O)N1CCCc2ccccc21,-,-,-,-,-
COc1ccccc1OCCNC(=O)c1ccc2c(c1)OCCO2,-,.,7.9µM,-,-
O=C(N/N=C/c1ccc(OC2CSC2)cc1)c1ccc(CN2CCOCC2)cc1,-,-,.,-,.
COc1ccccc1NC(=O)c1ccc(COc2ccc3c(c2)CCC3)cc1,-,-,-,-,-
CCN1CCN(c2cc(C)c3cc(NC(=S)N(C)Cc4ccccc4)ccc3n2)CC1,-,-,-,-,-
Cc1ccc(Cn2ccc(NC(=O)c3nn(C)cc3Cl)n2)cc1,-,-,-,-,-
Clc1ccc2nc3ccccn3c2c1,-,-,2.5µM,-,?
CC1(C)Cc2ccccc2-c2nc(NCCO)n(-c3ccccc3)c(=O)c21,-,-,?,-,.
Cc1[nH]nc2c1C(c1ccc(N(C)C)cc1)C1=C(CC(C)(C)CC1=O)N2 (stereo not given),-,-,.,-,.
CC(=O)Nc1cccc(-c2nnc3n2CC(C)S3)c1 (stereo not given),-,-,-,-,.
CCc1cccc(Nc2nn3c(=O)c4ccccc4nc3s2)c1,.,.,.,.,-
COc1cccc(C(=O)Nc2cnn(C(C)C)c2)c1,-,-,-,-,.
O=C(Cc1ccccc1)Nc1ccc(-c2nnc(-c3ccco3)o2)cc1,-,-,8.9µM,-,-
CC(C)CN1C(=O)c2ccc(NC(=O)C3CC3)cc2C1=O,-,-,-,-,.
COc1ccc(NC(=O)c2oc3ccccc3c2NC(=O)c2ccco2)c(OC)c1,-,-,-,-,?
CSc1nnc(C)c(=O)n1COC(=O)COc1ccccc1F,-,-,.,-,.
CCOC(=O)CSc1nnc(-c2ccc(S(=O)(=O)NCc3cccs3)cc2)o1,.,.,-,.,.
SMILES,USP2a block,GALK inhibitor,ClpP mod,Eya2 inh,ClpP inh valid
Cc1cc(Cl)ccc1Oc1nc(-c2ccc(F)cc2)ccc1C#N,-,-,-,-,?
Cc1ccc2[nH]c3c(c2c1)CCc1cn[nH]c1-3,-,-,2.8µM,-,24µM
Cc1ccc(-c2cc(C(=O)Oc3ccccc3)c3cc(C)ccc3n2)cc1,.,.,-,.,.
COc1ccc(Nc2cc(C(=O)NC3CCCC3)c3ccccc3n2)cc1,.,.,-,.,-
COc1cc(OC)c(CNC2CCCCCC2)cc1Br,-,-,2.8µM,-,-
COc1ccc(-c2nnc(-c3ccc(OCC(C)C)cc3)o2)cc1,-,-,7.9µM,-,19µM
COc1ccc(NC(=O)c2cc(F)cc(F)c2)cc1Cl,-,-,-,?,.
NC1=NC2(CCCCC2)N=C(Nc2ccc(F)cc2F)N1,-,-,-,-,.
Cc1cccc(-c2cc3nc(C)cc(N4CC(C)CC(C)C4)n3n2)c1 (stereo not given),-,-,0.79µM,-,-
CCOC(=O)[C@@H]1[C@H]2COc3cc(OC)ccc3[C@H]2N2C(=O)N(c3ccc(Cl)cc3)C(=O)[C@]12C,-,.,-,-,.
Cc1c2c(nc3c(C(=O)NC4CCCC4)cnn13)CCCC2,-,-,7.1µM,-,22µM
CCc1nc2ccc(C(=O)NCCCN3CCCC3=O)cn2c1N(CCC(C)C)CCN(C)C,.,.,-,.,.
Cc1ccc(Cl)cc1N1CCN(C(=S)NCCc2ccccc2)CC1,-,-,.,-,.
Cc1c(-c2ccccc2)oc2c(C(=O)OCC(=O)Nc3ccc(F)cc3)cccc2c1=O,-,.,-,-,.
Cc1ccc2oc(-c3cccc(NC(=O)c4cc(-n5cnnc5)ccc4Cl)c3)nc2c1,-,-,-,-,-
COc1ccc(NCc2cc3cc4c(cc3n(CC(=O)Nc3ccc(C)c(C)c3)c2=O)OCO4)cc1,.,.,-,.,?
CNC(=O)c1cc(S(=O)(=O)N2CC(C)OC(C)C2)ccc1N1CCOCC1 (stereo not given),-,-,-,-,-
CCNC(=O)/C(C#N)=C/c1c(N2CC(C)OC(C)C2)nc2ccccn2c1=O (stereo not given),-,-,-,-,.
COc1ccc(S(=O)(=O)N2CCOCC2)cc1NC(=O)c1ccccc1-c1ccc(C(F)(F)F)cc1,-,-,-,-,?
O=C(Nc1cccc(-c2cn3cccnc3n2)c1)c1ccc(Br)o1,-,-,3.5µM,-,2.7µM
COc1ccc(NC(=O)c2nc[nH]c2C(=O)Nc2ccccc2C)cc1,-,-,-,-,-
COc1ccc(NC2=CC(c3ccc(F)cc3)N(c3ccc(OC)cc3)C2=O)cc1 (stereo not given),-,-,-,-,?
Cn1c(/C=C/c2ccccc2)nc2ccccc21,-,-,-,-,.
COCCn1c(-c2ccc(SC)cc2)nc2c1c(=O)[nH]c(=O)n2CC(C)C,-,-,.,-,.
CC(=O)c1c(C)oc2c1cc(NS(=O)(=O)c1ccc(C(=O)O)cc1)c1ccccc12,-,-,.,-,.
SMILES,USP2a block,GALK inhibitor,ClpP mod,Eya2 inh,ClpP inh valid
CCOC(=O)c1oc2ccc3c(c2c1C)C(=O)CC1(CCN(C(=O)OCC)CC1)O3,-,-,-,-,.
CCOc1ccccc1N1CC(C(=O)Nc2ccc3c(c2)OCCO3)CC1=O (stereo not given),-,-,7.9µM,-,-
NC(=S)Nc1cc2ccccc2c2ccccc12,-,-,-,-,-
Cc1ccc(C)c2[nH]c(=O)c(CN(CCCN(C)C)C(=O)NCc3ccccc3)cc12,-,-,3.5µM,-,?
O=C(C(=O)N1CCN(Cc2ccccc2)CC1)c1c[nH]c2ccccc12,.,.,-,.,.
COc1cc(OC)c(OC)cc1CNC1CCCCCC1,-,-,-,-,.
CC(NC(=O)c1cc(-c2ccc3c(c2)OCO3)nc2ccccc12)C(C)(C)C (stereo not given),-,-,-,-,24µM
Cc1nc(-c2ccc(Cl)cc2)sc1C1(C)CC(c2c(Cl)cccc2Cl)=NO1 (stereo not given),-,-,10µM,-,27µM
COc1cc2c(cc1NC(=O)C(C)N1CCN(S(=O)(=O)c3ccc(C)c(C)c3)CC1)oc1ccccc12 (stereo not given),-,-,3.2µM,-,?
O=C1OCCN1c1c(-c2ccccc2)c(N2CCOCC2)nc2ccccc12,.,.,-,.,.
CCCN(CC(=O)Nc1ccccc1C)C(=O)c1ccc(-c2ccc(C(C)=O)cc2)o1,-,.,8.9µM,-,19µM
CCCc1cc(=O)oc2cc(C)cc(OCc3nn[nH]n3)c12,-,-,8.9µM,-,34µM

# Assay outcomes deposited in PubChem BioAssay by National Center for Advancing Translational Sciences (NCATS).
